Test results: PubChem BioAssay AID1159580 (chemical genetic matrix, 2015)
Values joined by “and” are separate entries in the source; they are usually repeats but may differ in a detail not shown here. Equal entries are not always repeated. Among all 5,500 compounds or so, about 2,000 (36%) were called active. Another 18% or so got no clear call; they are omitted. Cut-off read from the data, not from the text of the source: active = normalized growth mostly below about 0.91 (no sharp cut-off); inconclusive = no clear call, values can overlap the other calls; inactive = mostly above about 0.92. Some of the results follow. *1 amine or outer side, *2 acyl side, *3 side chain or, on linkers, in order; H or OH if unused. Where a SMILES comes first, the peptide text is derived from it. Bridges are numbered along the chain shown (N, C = ends). [ ]: non-standard residue; d: D form. The star is where a group is joined. ξ: configuration not given here. ΔAla(E,3-NHCONH2) = NC(=O)N/C=C(/N)C(=O)O; X2 = NC1=NCCC(C(N[*:1])C(=O)[*:2])N1; ξβ3hOrn = NCCCC(N)CC(=O)*; Dap = NC[CH](N)C(=O)O

Test: chemical genetic growth profiling, strain panel (AID 1159580);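 note: tested at 20 µM; growth read once vehicle control cultures reached saturation at 30 °C; 1 = growth at the plate median or of vehicle wells; lower values mean less growth of the strain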
Conditions: S. cerevisiae deletion strains, growth OD

Measured: normalized growth

NCCCC(N)CC(=O)NCC1NC(=O)C(CO)NC(=O)C(N)CNC(=O)C(C2CCN=C(N)N2)NC(=O)/C(=C\NC(N)=O)NC1=O (stereo not drawn) (H-[Dap]S[Dap](ξβ3hOrn)[ΔAla(E,3-NHCONH2)][X2]; lactam 1-C; configuration not given here)
inactive: locus YAL013W, strain DEP1, hits give low values 0.999 | locus YAL021C, strain ccr4, hits give low values 1.01 | locus YAL026C, strain drs2, hits give low values 0.994 | locus YAL030W, strain snc1, hits give low values 1.03 | locus YBL061C, strain skt5, hits give low values 1.02 | locus YBR009C, strain hhf1, hits give low values 0.975 | locus YBR021W, strain FUR4, hits give low values 0.997 | locus YBR023C, strain chs3, hits give low values 1.01 | locus YBR171W, strain sec66, hits give low values 1.02 | locus YBR229C, strain ROT2, hits give low values 1.01 | locus YBR231C, strain swc5, hits give low values 1.05 | locus YBR279W, strain paf1, hits give low values 1.01 | locus YCL011C, strain gbp2, hits give low values 0.984 | locus YCL016C, strain dcc1, hits give low values 0.989 | locus YCL029C, strain bik1, hits give low values 1.03 | locus YCL069W, strain vba3, hits give low values 1.01 | locus YCR088W, strain abp1, hits give low values 1.02 | locus YDL005C, strain med2, hits give low values 0.994 | locus YDL035C, strain GPR1, hits give low values 1.01 | locus YDL040C, strain nat1, hits give low values 1.01 | locus YDL074C, strain BRE1, hits give low values 1.02 | locus YDL101C, strain DUN1, hits give low values 1 | locus YDL185W, strain tfp1, hits give low values 1.03 | locus YDL192W, strain arf1, hits give low values 0.998 | locus YDR001C, strain nth1, hits give low values 0.999 | locus YDR069C, strain doa4, hits give low values 1.03 | locus YDR101C, strain arx1, hits give low values 1.02 | locus YDR137W, strain rgp1, hits give low values 0.991 | locus YDR159W, strain sac3, hits give low values 0.975 | locus YDR162C, strain NBP2, hits give low values 1.01 | locus YDR195W, strain ref2 1.05 | locus YDR297W, strain sur2, hits give low values 1.03 | locus YDR318W, strain mcm21, hits give low values 1.02 | locus YDR334W, strain swr1, hits give low values 1 | locus YDR335W, strain msn5, hits give low values 1.02 | locus YDR388W, hits give low values 1.01 | locus YDR392W, strain spt3, hits give low values 0.928 | locus YDR502C, strain sam2, hits give low values 1.01 | locus YEL003W, strain gim4, hits give low values 1.04 | locus YEL037C, strain rad23, hits give low values 1.02 | locus YEL061C, strain CIN8 (second series), hits give low values 1.02 | locus YEL061C, strain CIN8, hits give low values 0.997 | locus YER015W, strain faa2, hits give low values 1.01 | locus YER016W, strain bim1, hits give low values 0.993 | locus YER110C, hits give low values 1.02 | locus YER111C, strain swi4, hits give low values 0.999 | locus YER155C, strain BEM2 (second series), hits give low values 1 | locus YER155C, strain BEM2, hits give low values 1 | locus YER167W, strain BCK2, hits give low values 0.996 | locus YFR010W, strain ubp6, hits give low values 1.05 | locus YGL078C, strain dbp3, hits give low values 1.02 | locus YGL086W, strain mad1, hits give low values 0.997 | locus YGL167C, strain pmr1, hits give low values 1.02 | locus YGL173C, strain kem1, hits give low values 1.04 | locus YGL227W, strain vid30, hits give low values 1.01 | locus YGL240W, strain doc1, hits give low values 1.06 | locus YGL248W, strain PDE1, hits give low values 1.01 | locus YGL253W, strain hxk2, hits give low values 0.984 | locus YGR078C, strain PAC10, hits give low values 1.01 | locus YGR135W, strain pre9, hits give low values 1.04 | locus YGR229C, strain SMI1, hits give low values 1.02 | locus YGR252W, strain gcn5, hits give low values 0.993 | locus YHR013C, strain ard1, hits give low values 1.03 | locus YHR027C, strain rpn1, hits give low values 1.01 | locus YHR030C, strain SLT2, hits give low values 1 and 1.03 | locus YHR079C, strain IRE1 (second series), hits give low values 1.02 | locus YHR079C, strain IRE1, hits give low values 1.03 | locus YHR094C, strain hxt1, hits give low values 1.01 | locus YHR129C, strain ARP1, hits give low values 0.999 | locus YHR142W, strain chs7, hits give low values 1.01 | locus YHR200W, strain rpn10, hits give low values 1.02 | locus YIL066C, strain RNR3, hits give low values 1.01 | locus YIL073C, strain SPO22, hits give low values 1.08 | locus YIL125W, strain kgd1, hits give low values 1.01 | locus YIR030C, strain dcg1, hits give low values 1.01 | locus YJL092W, strain hpr5, hits give low values 1.03 | locus YJL095W, strain BCK1 (second series), hits give low values 1.03 | locus YJL095W, strain BCK1, hits give low values 1.01 and 1.04 | locus YJL115W, strain asf1, hits give low values 1.02 | locus YJL129C, strain trk1, hits give low values 1.01 | locus YJL134W, strain LCB3, hits give low values 1.01 | locus YJL154C, strain vps35, hits give low values 1.01 | locus YJL164C, strain tpk1, hits give low values 1 | locus YJL166W, strain qcr8, hits give low values 1.04 | locus YJL168C, strain set2, hits give low values 1.01 | locus YJL187C, strain SWE1 (second series), hits give low values 1.01 | locus YJR043C, strain POL32, hits give low values 1.01
